Results filed as inconclusive are left out. Calls of active or inactive are those of the source. Calls follow the shape of the dose curve; as a rule, active = well fitted cell-killing curve with a large enough effect; inconclusive = small, poorly fitted or top-dose-only effect, or effect the other way; inactive = no such curve, though single readings can be large or run the other way. *1 amine or outer side, *2 acyl side, *3 side chain or, on linkers, in order; H or OH if unused. Where a SMILES comes first, the peptide text is derived from it. Bridges are numbered along the chain shown (N, C = ends). Roman numbers before positions name the chains, in order. [ ]: non-standard residue; d: D form. Actinocin(9to1) = Cc1c2oc3c(C)ccc(C(=O)[*:1])c3nc-2c(C(=O)[*:2])c(N)c1=O; NMeV = CN[C@H](C(=O)O)C(C)C; Sar = CNCC(=O)O

This is an account of results in PubChem BioAssay AID1345085 (National Center for Advancing Translational Sciences (NCATS), 2018).
Potency is read from the fitted curve at half-maximal effect.

This test concerns C33A. The test is described as follows: Confirmatory qHTS for gynecologic anti-cancer compounds from libraries of approved drugs and bioactive compounds. Also: nearly all actives have a fitted effect of over 55% in size. To be noted: gynecologic cancer cell panel viability, ATPlite luminescence, 48 h; series mostly up to 57.6 µM. The essentials:
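IC50 values derive from an ATPlite ATP-content luminescence assay following 48 h treatment at 37 C. Each compound ran as an 11-concentration, threefold series (57.5 uM to 0.977 nM); HEK 293T served as control line for selectivity index.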
As to `COc1cc2c(Nc3ccc(NC(=O)c4ccccc4)cc3)ncnc2cc1OCCCN1CCOCC1`, the Potency was 27300 nM (active).

On to `Cc1c(NC(=O)OCC2COCCN2)cn2ncnc(Nc3ccc4c(cnn4Cc4cccc(F)c4)c3)c12` (stereo not drawn), for which the Potency was 24300 nM (active).

`CCN1CCN(Cc2ccc(Nc3ncc(F)c(-c4cc(F)c5nc(C)n(C(C)C)c5c4)n3)nc2)CC1`: the Potency result was “inactive”.

Turning to `Cc1cnc(Nc2ccc(CN3CCOCC3)cc2)nc1Nc1cccc(S(=O)(=O)NC(C)(C)C)c1`, the Potency is 21700 nM (active).

`CCCS(=O)c1ccc2nc(NC(=O)OC)[nH]c2c1` (stereo not drawn): the Potency result was “inactive”.

Consider `C[C@@]1(C(=O)Nc2ccc(F)nc2)CCCN1c1nc(Nc2cc(C3CC3)[nH]n2)c2cccn2n1`, for which the Potency result was “inactive”.

Turning to `CNC(=O)c1nn(C)c2c1C(C)(C)Cc1cnc(Nc3ccc(N4CCN(C)CC4)cc3)nc1-2`, the Potency result was “inactive”.

On to `COc1cccc2c1C(=O)c1c(O)c3c(c(O)c1C2=O)C[C@@](O)(C(=O)CO)C[C@@H]3O[C@H]1C[C@H](N)[C@H](O[C@@H]2CCCCO2)[C@H](C)O1`, for which the Potency was 2430 nM (active).

With `Cc1ccc(C(=O)N(CCCN)C(c2oc3cc(Cl)ccc3c(=O)c2Cc2ccccc2)C(C)C)cc1` (stereo not drawn), the Potency was 769 nM (active).

On to `COc1cccc2c1C(=O)c1c(O)c3c(c(O)c1C2=O)C[C@@](O)(C(=O)CO)C[C@@H]3O[C@H]1C[C@H](N)[C@H](O)[C@H](C)O1`, for which the Potency is 1220 nM (active).

`Cc1[nH]c2ccccc2c1CCNCc1ccc(/C=C/C(=O)NO)cc1`: the Potency is 243 nM (active).

As for `COc1ccc(CCC(=O)c2c(O)cc(O[C@@H]3O[C@H](CO)[C@@H](O)[C@H](O)[C@H]3O[C@@H]3O[C@@H](C)[C@H](O)[C@@H](O)[C@H]3O)cc2O)cc1O`, the Potency entry was “inactive”.

On to `O=C1N(c2ccccc2)c2ccccc2C1(Cc1ccncc1)Cc1ccncc1`, for which the Potency result is “inactive”.

On to `CC[C@]1(O)C[C@H]2CN(CCc3c([nH]c4ccccc34)[C@@](C(=O)OC)(c3cc4c(cc3OC)N(C=O)[C@H]3[C@@](O)(C(=O)OC)[C@H](OC(C)=O)[C@]5(CC)C=CCN6CC[C@]43[C@@H]65)C2)C1`, for which the Potency is 306 nM (active).

As for `CC(C)C[C@H](NC(=O)[C@H](Cc1ccccc1)NC(=O)c1cnccn1)B(O)O`, the Potency is 153 nM (active).

As for `Cc1csc(NC(=O)c2sc3nc4c(c(C(F)(F)F)c3c2N)CCC4)n1`, the Potency is 1930 nM (active).

In the case of `Cc1c2oc3c(C)ccc(C(=O)N[C@@H]4C(=O)N[C@H](C(C)C)C(=O)N5CCC[C@H]5C(=O)N(C)CC(=O)N(C)[C@@H](C(C)C)C(=O)O[C@@H]4C)c3nc-2c(C(=O)N[C@@H]2C(=O)N[C@H](C(C)C)C(=O)N3CCC[C@H]3C(=O)N(C)CC(=O)N(C)[C@@H](C(C)C)C(=O)O[C@@H]2C)c(N)c1=O` (I: T[dV]P[Sar][NMeV] / II: T[dV]P[Sar][NMeV]; ester I:1-I:C, II:1-II:C; linker I:N-II:N via Actinocin(9to1)), the Potency was 385 nM (active).

With `Nc1ccn([C@@H]2O[C@H](CO)[C@@H](O)C2(F)F)c(=O)n1`, the Potency was 17.2 nM (active).

Consider `CN[C@@H](C)C(=O)N[C@H]1CN(C(=O)CC(C)C)CC[C@H]2CC[C@@H](C(=O)NC(c3ccccc3)c3ccccc3)N2C1=O`, for which the Potency entry was “inactive”.

Consider `CC1=C(CO)C(=O)O[C@@H]([C@@H](C)[C@H]2CC[C@H]3[C@@H]4C[C@H]5O[C@]56[C@@H](O)C=CC(=O)[C@]6(C)[C@H]4CC[C@]23C)C1`, for which the Potency is 2110 nM (active).

For `CC(C)C[C@H](NC(=O)[C@@H](NC(=O)c1cccc(-c2ccccc2)n1)[C@@H](C)O)B(O)O`, the Potency was 385 nM (active).

For the molecule `CCCc1nn(C)c2c(=O)[nH]c(-c3cc(S(=O)(=O)N4CCN(C)CC4)ccc3OCC)nc12`, the Potency result is “inactive”.

Regarding `Cc1cc(Nc2nc(N[C@@H](C)c3ccc(F)cc3)c(C#N)cc2F)n[nH]1`, the Potency entry is “inactive”.

Take `CN1CCN(c2cccc(Nc3nc4c(-c5ccc(S(C)(=O)=O)cc5)cccn4n3)c2)CC1`: the Potency result was “inactive”.

As to `CN(C)c1ccc2nc3ccc(=[N+](C)C)cc-3sc2c1`, the Potency is 21700 nM (active).

Regarding `Cc1ccc(NC(=O)c2ccc(CN3CCN(C)CC3)cc2)cc1Nc1nccc(-c2cccnc2)n1`, the Potency result was “inactive”.

For the molecule `COc1cc(Nc2ncc3c(n2)-c2ccc(Cl)cc2C(c2c(F)cccc2OC)=NC3)ccc1C(=O)O`, the Potency entry was “inactive”.

For `CCCC(=O)O[C@]1(C(=O)CCl)[C@@H](C)C[C@H]2[C@@H]3CCC4=CC(=O)C=C[C@]4(C)[C@@]3(F)C(=O)C[C@@]21C`, the Potency entry is “inactive”.
